From the supplement of paper PMC6555819

Columns and labels:
Experiment in all cases: PBM binding z-score (relative to random genomic background probes); higher = stronger binding; sequences stand for … in GC…GCGATTGACAGCGTAGAATGAAGG
[1] = test system: FXR:RXRa (NR concentration 270 nM, RXRa partner concentration 90 nM)
Outline: (§1)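 Regression normalization was applied to scanned fluorescence from custom Agilent 4×180K protein-binding microarrays. Before scanning, arrays were incubated 1 h with ligand-free nuclear receptor dimers, and binding was detected with antibodies against each partner (one per run). Binding z-scores use the random background probes as reference.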

[2] = test system: LXRa:RXRa (NR concentration 270 nM, RXRa partner concentration 90 nM)
Outline: as §1

[3] = test system: LXRa homodimer (NR concentration 270 nM)
Outline: as §1

[4] = test system: LXRb:RXRa (NR concentration 270 nM, RXRa partner concentration 90 nM)
Outline: as §1

[5] = test system: LXRb homodimer (NR concentration 270 nM)
Outline: as §1

[6] = test system: PPARa:RXRa (NR concentration 270 nM, RXRa partner concentration 90 nM)
Outline: as §1

[7] = test system: PPARg:RXRa (NR concentration 180 nM, RXRa partner concentration 90 nM)
Outline: as §1

[8] = test system: PPARg:RXRa 270nM:90nM, anti-RXR (NR concentration 270 nM, RXRa partner concentration 90 nM)
Outline: as §1

[9] = test system: PPARg:RXRa 30nM:10nM, anti-RXR (NR concentration 30 nM, RXRa partner concentration 10 nM)
Outline: as §1

[10] = test system: PPARg:RXRa 90nM:30nM, anti-RXR (NR concentration 90 nM, RXRa partner concentration 30 nM)
Outline: as §1

| Sequence | PBM binding z-score [1] | PBM binding z-score [2] | PBM binding z-score [3] | PBM binding z-score [4] | PBM binding z-score [5] | PBM binding z-score [6] | PBM binding z-score [7] | PBM binding z-score [8] | PBM binding z-score [9] | PBM binding z-score [10] |
| --- | --- | --- | --- | --- | --- | --- | --- | --- | --- | --- |
| CCTTACGGGTCCCTGACAGGTTATAGCATTTGGA | -0.274 | -0.086 | 0.128 | -0.0575 | -0.647 | 0.0699 | 0.112 | -0.345 | -0.32 | -0.402 |
| TGAATGAGGTCAAAGATCAGGGAACGTGGCGTCG | 7.57 | 6.26 | 1.74 | 4.88 | 2.72 | 6.45 | 9.41 | 8.31 | 7.23 | 9.22 |
| CGGCCAAGGTCAAAGGTCAGTGAAGAGATGACGG | 8.62 | 7.07 | 2.81 | 6.59 | 1.33 | 7.11 | 10.8 | 8.98 | 8.13 | 9.65 |
| GCTGCTAGGTCAACTGAGGGTCAGCTAAAGCTCG | 5.12 | 4.47 | 1.48 | 3.45 | 0.289 | 4.35 | 3.55 | 4.15 | 0.901 | 2.72 |
| GCTGCTAGGTCAGGTTGGTCAACTAACGGGTACG | 1.14 | 0.685 | -0.134 | 0.695 | -0.424 | 1.46 | 0.577 | 0.833 | -0.708 | 0.0771 |
| ATCGAAAGGTCGACGAGGAGAGTATACACCGTTT | 3.22 | 3.26 | -0.0644 | 2.71 | 0.517 | 4.05 | 2.55 | 2.76 | 1.4 | 1.8 |
| CGACCTAGGTCACCAGGACAGTGAAGAGGTTGGA | 4.89 | 2.91 | -0.161 | 2.09 | -0.881 | 4.22 | 5.25 | 4.5 | 1.21 | 3.13 |
| CGAACTAGGTTAAAGGACAGTGAAAGGCGACGTA | -0.0523 | 0.122 | -0.254 | 0.129 | -0.736 | 3.82 | 7.8 | 7.53 | 7.49 | 8.79 |
| TCTCGGATGACACGAAAGGTCAGAGCTCGACATC | 2.84 | 3.68 | 2.02 | 3.4 | 0.368 | 3.8 | 1.38 | 2.75 | 2.83 | 2.72 |
| ACTAATTGGTCAGCTGAGGTCACACACAATTCGG | 3.46 | 3.25 | 2.59 | 3.68 | 1.15 | 4.06 | 2.17 | 2.77 | 1.23 | 1.88 |
| ATATGTAGGTTAGGGTCACTCAGAAAGTAGGGAA | 4.33 | 3.26 | 0.67 | 3.89 | 1.47 | 5.51 | 7.42 | 6.49 | 3.96 | 6.11 |
| CCTCGGAGGACAACAGGATGTCAGAGCTGCCAGA | -0.208 | -0.272 | -0.316 | -0.845 | -1.16 | -0.631 | 0.183 | -1.12 | -0.754 | -1.23 |
| TAGCCTAGGTCATTCAGGCGCCAGTATAGAAAGC | 5.09 | 3.26 | 0.555 | 2.5 | 0.661 | 3.35 | 2.01 | 2.37 | 0.32 | 1.41 |
| GATAAAGGGTCAGCTAGAGGCCAGAGTATGGAAA | 5.39 | 3.97 | 0.0664 | 3.27 | 0.0558 | 5.06 | 4.3 | 4.76 | 2.03 | 3.31 |
| CGTCAAAGCTCAACTAAGGTAACGTAAAGCACGC | 0.16 | -0.241 | -0.0906 | -0.093 | -0.32 | -0.0617 | 0.335 | -0.241 | -0.2 | -0.494 |
| ATATGTAGGTTAGGGTTATTCAGAAAGTAGGGAA | 2.3 | 2.27 | 0.961 | 2.84 | 1.66 | 4.11 | 5.61 | 5.21 | 3.18 | 4.8 |
| CCTGCTAGGTCTATGGTCAGCTAAAGCAGCTCGC | -0.302 | -0.394 | -0.393 | -0.493 | -0.41 | -0.509 | -0.485 | 0.268 | -1.04 | -0.432 |
| GGAACGAGGGCAAAGGTGATAGCATCTGTCGACG | 2.08 | 1.64 | -0.402 | 1.23 | -0.651 | 4.97 | 9.32 | 8.6 | 7.51 | 9.41 |
| CGAAATAGGTCACCAGGACAGTGAAGAGGTTGGA | 5.67 | 4.08 | 0.461 | 3.13 | 0.187 | 5.9 | 8.44 | 7.47 | 4.7 | 6.97 |
| CGAACTACGTCACCAGGACAGTGAAGAGGTTGGA | -0.0876 | -0.2 | -0.121 | -0.435 | -0.676 | -0.258 | 0.527 | -0.464 | 0.0797 | -0.46 |
| CGAACTAAGTCACCAGGACAGTGAAGAGGTTGGA | -0.00843 | -0.109 | -0.233 | -0.378 | -0.234 | 0.219 | 0.494 | 0.0365 | 0.0312 | -0.255 |
| CCTACTGGGCCACGTAAGGTCATTGATTCAGTGA | 3.42 | 5.12 | 3.52 | 3.3 | -0.468 | 3.47 | 3.29 | 3.76 | 0.808 | 2.54 |
| ATATGAAGGTTATCGGGTCATTCAGTTTGCGCAT | 4.04 | 3.38 | 1.74 | 3.02 | 0.891 | 4.1 | 4.21 | 4.21 | 1.52 | 3.11 |
| CGAACGAGGTCAGAACAGGACAGTGAAGGATGAT | 5.64 | 4.06 | 0.279 | 2.95 | 0.317 | 4.97 | 4.86 | 4.15 | 1.32 | 3.02 |
